Where a name gives a salt, the structure may show the parent alone.

This assay deals with Vero E6 infected with SARS-CoV-2. The experiment in a line: SARS-CoV-2 infection rate relative to infected DMSO; higher = more infection, active = 60 or less. Particulars: 24 h.
Turning to `CC(C)NC(=N)NC(=N)Nc1ccc(Cl)cc1` [proguanil] (10 µM), the SARS-CoV-2 infection rate is 112% (inactive). The result for `N[C@@H](C[C@@H](F)C(=O)O)C(=O)O` (10 µM) reads 110% (inactive). As for `CCNC(=O)C[C@@H]1N=C(c2ccc(Cl)cc2)c2cc(OC)ccc2-n2c(C)nnc21` (10 µM), the figure is 106% (inactive); as for `CCCC(CCC)C(=O)Nc1ccn([C@@H]2O[C@H](CO)[C@@H](O)C2(F)F)c(=O)n1` (0.833333 µM), 100% (inactive); as for `c1ccc2c(c1)CCC[C@H]2Nc1nc2ccccc2[nH]1` (10 µM), 89% (inactive). The result for `CN=c1nc(-c2ccccc2)n(-c2ccccc2)s1` (10 µM) reads 97.5% (inactive). In the case of `C=CC(=O)Nc1cccc(Oc2nc(Nc3ccc(N4CCN(C)CC4)cc3)nc3ccsc23)c1` [olmutinib] (0.833333 µM), the SARS-CoV-2 infection rate is 94.5% (inactive). The result for `CC(C)[C@H](CO)Nc1nc(Nc2cccc(Cl)c2)c2ncn(C(C)C)c2n1` [purvalanol-A] (0.833333 µM) reads 109% (inactive); that for `CN(C)C(=O)COC(=O)Cc1ccc(OC(=O)c2ccc(NC(=N)N)cc2)cc1` [Camostat mesylate] (10 µM), 104% (inactive); that for `CCOc1nc2cccc(C(=O)OCc3oc(=O)oc3C)c2n1Cc1ccc(-c2ccccc2-c2noc(=O)[nH]2)cc1` [azilsartan-medoxomil] (10 µM), 116% (inactive). For the compound `CCC(=O)Nc1cccc(Oc2nc(Nc3ccc(N4CCN(C)CC4)cc3OC)ncc2Cl)c1` (10 µM), the SARS-CoV-2 infection rate was 114% (inactive).

With `CCc1c(O)cc(O)c(C(=O)c2ccc(OCCN3CCOCC3)c(OC)c2)c1CC(=O)N(CCOC)CCOC` (10 µM), the SARS-CoV-2 infection rate was 102% (inactive). As for `NC(=O)c1cccc(-c2cccc(OC(=O)NC3CCCCC3)c2)c1` (10 µM), the figure is 104% (inactive); as for `N#Cc1cc(CN2CCC(Nc3ncnc4sc(Cl)cc34)CC2)ccc1F` (10 µM), 116% (inactive). The result for `CN1CCN(c2nc(C3=C(c4c[nH]c5ccccc45)C(=O)NC3=O)c3ccccc3n2)CC1` [sotrastaurin] (10 µM) reads 119% (inactive); that for `Cc1ccc(/C(=C\CN2CCCC2)c2cccc(/C=C/C(=O)O)n2)cc1` [acrivastine] (10 µM), 104% (inactive). For `O=C1c2ccccc2S(=O)(=O)N1CCCCN1CCN(c2ncccn2)CC1` [ipsapirone] (10 µM), the SARS-CoV-2 infection rate is 102% (inactive). The result for `COc1ccc2cc([C@H](C)C(=O)O)ccc2c1` [naproxen] (10 µM) reads 106% (inactive); that for `CC(=O)O[C@H]1C[C@@]2(C)[C@@H](C[C@@H](O)[C@H]3[C@@]4(C)CC[C@@H](O)[C@@H](C)[C@@H]4CC[C@@]32C)/C1=C(\CCC=C(C)C)C(=O)O` [fusidic-acid] (10 µM), 98% (inactive). As for `O=C(OCCN1CCOCC1)C1(c2ccccc2)CCCCC1` (10 µM), the figure is 106% (inactive); as for `CS(=O)(=O)c1ccc(C2=C(c3ccccc3)C(=O)OC2)cc1` [rofecoxib] (10 µM), 96.5% (inactive). As for `COc1ccc(CN(C(=O)[C@@H](N)Cc2c(C)cc(C(N)=O)cc2C)[C@@H](C)c2ncc(-c3ccccc3)[nH]2)cc1C(=O)O` [eluxadoline] (10 µM), the figure is 117% (inactive). On to `O=C(c1ccc(OCCN2CCCCC2)cc1)c1c(-c2ccc(O)cc2)sc2cc(O)ccc12` [raloxifene] (0.833333 µM), for which the SARS-CoV-2 infection rate is 101% (inactive).

Take `NCCNc1ccc(NCCN)c2c1C(=O)c1ccncc1C2=O` [pixantrone] (10 µM): the SARS-CoV-2 infection rate was 71% (inactive). Regarding `COc1ccc2c(c1)c(CC(=O)O)c(C)n2C(=O)c1ccc(Cl)cc1` [indomethacin] (10 µM), the SARS-CoV-2 infection rate is 104% (inactive).

Consider `NC(=O)c1nc(F)cnc1O` [favipiravir] (10 µM), for which the SARS-CoV-2 infection rate is 104% (inactive). As for `O=C1C(=Cc2cccnc2)C(=O)c2ccccc21` (10 µM), the figure is 99% (inactive).

Consider `CCCC(=O)O[C@]1(C(=O)CO)CC[C@H]2[C@@H]3CCC4=CC(=O)CC[C@]4(C)[C@H]3[C@@H](O)C[C@@]21C` [hydrocortisone-butyrate] (10 µM), for which the SARS-CoV-2 infection rate was 102% (inactive).

Take `Clc1cccc2c1CN(C1=NCCN1)C2` (10 µM): the SARS-CoV-2 infection rate is 93.5% (inactive). On to `CC(C)n1nc(-c2cc3cc(O)ccc3[nH]2)c2c(N)ncnc21` (10 µM), for which the SARS-CoV-2 infection rate is 95.5% (inactive). With `N[C@@H](Cc1ccc(O)cc1)C(=O)NCC(=O)NCC(=O)O` (10 µM), the SARS-CoV-2 infection rate was 114% (inactive). With `NC(N)=O` [urea] (10 µM), the SARS-CoV-2 infection rate is 114% (inactive).

For the compound `CN1[C@H]2C[C@H](OC(=O)[C@H](CO)c3ccccc3)C[C@@H]1[C@@H](O)C2` [anisodamine] (10 µM), the SARS-CoV-2 infection rate is 116% (inactive).

As to `CCCc1nc2c(C)cc(-c3nc4ccccc4n3C)cc2n1Cc1ccc(-c2ccccc2C(=O)O)cc1` [telmisartan] (10 µM), the SARS-CoV-2 infection rate is 100% (inactive). The result for `O=S(=O)(c1ccccc1)N(CC(F)(F)F)c1ccc(C(O)(C(F)(F)F)C(F)(F)F)cc1` (10 µM) reads 104% (inactive). As for `Cc1cc(SCc2sc(-c3ccc(C(F)(F)F)c(F)c3)nc2C)ccc1OCC(=O)O` (10 µM), the figure is 99.5% (inactive); as for `CC(=O)N(O)C/C=C/c1cccc(Oc2ccccc2)c1` (10 µM), 97.5% (inactive); as for `CC(=O)NCCc1c(Cc2ccccc2)[nH]c2ccccc12` [luzindole] (10 µM), 99% (inactive).

Regarding `O=C(Nc1ccc(OC(F)(F)F)cc1)c1sccc1NCc1ccnc2ccccc12` (10 µM), the SARS-CoV-2 infection rate is 90% (inactive). For `N#CC(C#N)=Cc1ccc(O)c(O)c1` [tyrphostin-AG-18] (10 µM), the SARS-CoV-2 infection rate was 100% (inactive).

(Values after the supplement of paper PMC13380429.)
